Source: PubChem (National Center for Advancing Translational Sciences (NCATS))
The list is not random: actives were taken first. Their share in the collection is about 3.8%.
Nrf2 block: Nrf2 pathway inhibition; A549 ARE-Fluc reporter, luciferase luminescence, 18-24 h; Potency, µM (series often up to 46 µM), usual class: inhibitors; actives 2.1% (n = 360,000); also: nearly all actives have a fitted effect of over 60% in size
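A549 ARE_Fluc cells, 5000/well, 5% FBS OPTI-MEM; compounds in dose-response, 18-24 h at 37 °C/5% CO2; CellTiter-Fluor viability read (Ex 405/Em 525), then BugLite luciferase luminescence = Nrf2 activity.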
mIDH1 inhibitor: human IDH1 R132H inhibition; O75874; IDH1-R132H enzyme, NADPH consumption, diaphorase/resazurin fluorescence; Potency, µM (series often up to 76.6 µM), most hits filed as inhibitors; actives 0.093% (n = 390,000); AID 602179; also: nearly all actives have a fitted effect of over 65% in size
Target sequence (O75874 whole entry R132H, stated change not applied): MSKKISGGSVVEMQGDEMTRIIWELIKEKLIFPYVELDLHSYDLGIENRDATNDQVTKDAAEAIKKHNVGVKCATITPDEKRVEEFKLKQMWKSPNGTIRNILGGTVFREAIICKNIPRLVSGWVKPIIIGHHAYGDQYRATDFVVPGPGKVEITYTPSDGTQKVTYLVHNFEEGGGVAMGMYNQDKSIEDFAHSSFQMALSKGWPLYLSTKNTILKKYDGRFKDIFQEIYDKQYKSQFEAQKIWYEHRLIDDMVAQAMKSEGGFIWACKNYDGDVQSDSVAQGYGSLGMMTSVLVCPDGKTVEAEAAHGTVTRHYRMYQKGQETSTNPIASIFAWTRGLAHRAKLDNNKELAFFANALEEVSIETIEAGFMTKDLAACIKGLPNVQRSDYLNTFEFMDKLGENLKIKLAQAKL
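IDH1-R132H (0.5 ug/mL dispensed) in pH 7.5 Tris buffer was preincubated 30 min with compound, then given a substrate mix of 0.016 mM NADPH and 2 mM alpha-KG for 80 min at room temperature; remaining NADPH was read by diaphorase/resazurin fluorescence.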
A549 tox: kills or reduces viability of A549 cells in Nrf2 counter-screen. Potency, µM (doses to about 46 µM), most hits filed as inhibitors. A549 ARE-Fluc cells, CellTiter-Fluor viability, 18-24 h. actives 0.16% (n = 390,000)
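A549 ARE_Fluc cells in 5% FBS OPTI-MEM were exposed to compounds in concentration-response for 18-24 h at 37 deg C. Viability was read by CellTiter-Fluor fluorescence (Ex 405/Em 525) after 30 min, before the luciferase read.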
Nrf2 activator: activates Nrf2 signaling; AREc32 ARE-luciferase reporter (MCF7-derived line), luminescence, 24 h; Potency, µM (top dose mostly 46.1 µM), hits mostly activators; actives 0.31% (n = 410,000); also: nearly all actives have a fitted effect of over 65% in size
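Reporter line AREc32 (ARE-Fluc), seeded overnight in OPTI-MEM with 5% FBS; compound pin-transferred, 24 hr at 37 deg C, 5% CO2; luminescent read-out.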
ELG1 DNA repair: blocks ELG1-dependent DNA repair in HEK293T cells; actives 2.3% (n = 330,000); Potency, µM (titrated, usually from 46.1 µM), usual class: inhibitors; HEK293T ELG1-luciferase reporter, luminescence, 16 h; DNA damage induced by 5-fluorouridine; also: nearly all actives have a fitted effect of over 55% in size
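Overnight (16 hr) co-exposure of 2,000 cells/well to 5-fluorouridine and compound at 37 °C preceded detection. Luciferase was quantified via ONE-Glo luminescence; loss of signal denotes inhibition.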
A number is an active result; 0 = inactive; ? = inconclusive; - = no result given. Calls follow the shape of the dose curve; as a rule, active = well fitted curve in the direction sought with a large enough effect; inconclusive = small, poorly fitted or top-dose-only effect, or another doubt; inactive = no such curve, though single readings can be large; an effect the other way counts as inactive or inconclusive.

SMILES	Nrf2 block	mIDH1 inhibitor	A549 tox	Nrf2 activator	ELG1 DNA repair
CCOc1cc(/C=N/NC(=O)CN2CCOCC2)ccc1OCc1ccccc1	0	0	?	0	0
Cc1ccc(C)c(S(=O)(=O)N2CCC3(CC2)OCCN3S(=O)(=O)c2cccs2)c1	?	0	0	0	?
Cc1ccc(NC(=O)C2CSC3(C)CCC(=O)N23)cc1S(=O)(=O)N1CCCCCC1 (stereo not drawn)	16.4µM	0	0	0	?
COc1cccc(NC(=O)CN(C)C(=O)CCC(=O)c2cc(C)sc2C)c1	0	0	0	0	0
COc1ccc(NC(=O)c2csc(Cc3ccc(Cl)cc3)n2)cc1	0	0	0	0	?
Cc1ccc(-c2c[n+](Cc3ccc(Cl)c(Cl)c3)c3n2CCC3)cc1	0	0	0	0	21µM
CCOc1ccc(NS(=O)(=O)c2ccc(C(=O)N3CCCCCC3)cc2)cc1	23.1µM	0	0	0	0
COc1ccc(-c2[nH]c(-c3ccc4c(c3)OCO4)nc2-c2ccccc2)cc1	21µM	0	?	0	?
Cc1c(C(=O)NCc2ccccc2Cl)sc2nc3n(c(=O)c12)CCCC3	0	0	0	0	-
CCc1ccc(NC(=O)c2ccc3c(c2)nnn3CC)cc1	?	0	0	0	-
Cc1ccc(Cn2nnc3c(=O)[nH]c(C4CCCN(C(=O)Nc5ccc(F)cc5)C4)nc32)cc1 (stereo not drawn)	-	0	0	0	16.4µM
CC(C)(C)c1ccc(C(=O)N2CCN(CCNC(=O)C(=O)NCc3ccc(Cl)cc3)CC2)cc1	21µM	0	?	0	12µM
CCSc1ncc(Cl)c(C(=O)N(Cc2ccc(N(C)C)cc2)Cc2ccco2)n1	18µM	-	0	0	-
COc1ccccc1NC(=O)C(=O)N/N=C/c1ccc([N+](=O)[O-])s1	0	0	0	0	0
Cc1ccc(N(C)C(=O)Cn2cc(S(=O)(=O)N3CCCC3)c(S(=O)(=O)N3CCCC3)c2)cc1	0	0	0	0	-
Cc1cc(S(=O)(=O)c2ccc([N+](=O)[O-])cn2)ccc1Br	?	0	0	13µM	-
CC1CCCCN1CCNC(=O)c1cc2c(-c3ccccc3F)nn(C)c2s1 (stereo not drawn)	0	0	0	0	0
Cc1sc2nc(SCC(=O)Nc3c(C)n(C)n(-c4ccccc4)c3=O)n(C)c(=O)c2c1C	0	0	0	0	?
COc1ccccc1C1=Nn2c(nnc2-c2ccccc2O)SC1	0	-	0	-	-
COc1ccc(C2CC(c3c(-c4ccccc4)c4cc(Cl)ccc4[nH]c3=O)=NN2S(C)(=O)=O)cc1 (stereo not drawn)	?	0	0	0	?
CC(C)(C)OC(=O)NCc1ccc(CNC(=O)c2ncn(Cc3ccccc3)c2C(=O)NCc2ccc(CNC(=O)OC(C)(C)C)cc2)cc1	0	0	0	0	?
CCOC(=O)Nc1cccc(OCC(=O)Nc2ccc(OC)cc2OC)c1	14.6µM	0	?	0	?
O=C(Nc1ccc(N2CCN(C(=O)c3ccco3)CC2)cc1)c1ccccc1	0	0	0	0	?
COc1ccccc1N(C)S(=O)(=O)c1ccc(C(=O)NC2CCCCC2)cc1	0	0	0	0	23µM
CN(c1ccc(OCC(=O)Nc2nc3ccccc3s2)cc1)S(=O)(=O)c1ccccc1	?	0	0	0	8.2µM
SMILES	Nrf2 block	mIDH1 inhibitor	A549 tox	Nrf2 activator	ELG1 DNA repair
Cc1ccc2nsnc2c1NC(=O)c1ccc(-c2cc(Cl)ccc2Cl)o1	13µM	0	9.2µM	0	?
Cn1c2cc(S(C)=O)sc2c2cnn(Cc3cccc(O)c3)c(=O)c21 (stereo not drawn)	0	-	0	-	-
Cc1ccc(-c2ccc(=O)n(CC(=O)Nc3ccc(C)cc3Cl)n2)cc1	0	0	0	0	-
CCCN1CNc2c(c(=O)[nH]c(=S)n2CCc2cc(OC)cc(OC)c2)C1	0	-	0	-	-
CCOC(=O)N1CCC(NC(=O)c2cc3c(-c4ccccc4F)nn(C)c3s2)CC1	?	0	0	0	13µM
C/C(=N\NC(=O)c1cccc(Br)c1)c1ccccn1	2.3µM	0	?	?	?
COc1ccccc1CNC(=O)c1c(N)n(CCCN2CCOCC2)c2nc3ccccc3nc12	18.4µM	0	?	0	?
Cc1ccc(C)c(N2CCN(C(=O)CN(C)S(=O)(=O)c3ccc4c(c3)CCC(=O)N4)CC2)c1	0	0	0	0	23µM
CC(C)CCn1c(Oc2ccc(Cl)cc2)nc2c1c(=O)n(C)c(=O)n2C	0	0	0	0	21µM
